Source: PubChem BioAssay (National Center for Advancing Translational Sciences (NCATS))
Hits are enriched below; roughly 8.1% of the tested compounds scored in any of these assays.
KB-3-1 cytotox: kills parental KB-3-1 adenocarcinoma cells; actives 1.4% (n = 400,000); Potency, µM (series often up to 46.1 µM), usual class: cytotoxic; KB-3-1 viability, CellTiter-Glo ATP luminescence, 72 h; AID 1347075; further: on the % scale 0 is the no-effect control and ±100 the full control effect; nearly all actives have a fitted effect of over 60% in size
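Cytotoxicity in the drug-sensitive parental line KB-3-1 was scored as loss of CellTiter-Glo luminescence following 72 h incubation with compound. Values come from curve fitting of normalized concentration-response data.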
KB-V1 MDR tox: kills drug-selected multidrug resistant KB-V1 cells. KB-V1 MDR cells viability, CellTiter-Glo, 72 h. Potency, µM (highest dose often 46.1 µM), hits mostly cytotoxic. actives 3.4% (n = 400,000). AID 1347076; further: on the % scale 0 is the no-effect control and ±100 the full control effect; nearly all actives have a fitted effect of over 60% in size
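Luminescent ATP read-out (CellTiter-Glo, 10 min) measures survival of drug-selected KB-V1 MDR cells after 72 h, 37 degrees C compound exposure. Medium: phenol-red-free DMEM, 10% FBS. Values from fitted concentration-response curves.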
SW480 rerep: inducers of DNA re-replication in SW480 colon cancer cells. SW480 DNA re-replication, Hoechst DNA content imaging, 48 h. Potency, µM (highest dose often 46.1 µM), for inactives: at the highest dose re-replication activation, hits mostly activators. actives 1.8% (n = 340,000). AID 624297; further: % of control where 0% means no effect; nearly all actives have a fitted effect of over 55% in size
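Compounds, transferred as 23 nL by pin tool, were incubated with cells for 48 hr; DNA content per nucleus was then quantified by Hoechst staining and fluorescence plate imaging.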
MCF10A rereplic: inducers of DNA re-replication in MCF 10A breast cells; actives 2.9% (n = 350,000); MCF 10A DNA re-replication, Hoechst nuclear intensity, 48 h; AID 624296; Potency, µM (titrated, usually from 46.1 µM), for the others: at the highest dose activity, positive = re-replication, hits mostly activators; further: % of control where 0% means no effect; nearly all actives have a fitted effect of over 50% in size
ELG1 repair inh: blocks ELG1-dependent DNA repair in HEK293T cells | HEK293T ELG1-luciferase reporter, luminescence, 16 h; DNA damage induced by 5-fluorouridine | Potency, µM (doses to about 46.1 µM), for the others: at the top dose activity change, negative = inhibition, most hits filed as inhibitors | actives 2.3% (n = 330,000) | AID 504467; further: on the % scale 0 is the no-effect control and ±100 the full control effect; nearly all actives have a fitted effect of over 55% in size
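HEK293T cells expressing luciferase-tagged ELG1 (2,000/well) received 5-Fluorouridine plus compound or DMSO for 16 hr at 37 °C. Luciferase was read by ONE-Glo luminescence after 30 min at room temperature.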
Starred values were filed as active, the others as inactive; i = inactive; ? = inconclusive; · = not tested or not shown; [ ] = remark or other dose. The call rests on the fitted dose curve; in most records, active means well fitted curve in the direction sought with a large enough effect; inconclusive means small, poorly fitted or top-dose-only effect, or another doubt; inactive means no such curve, though single readings can be large; an effect the other way counts as inactive or inconclusive. Potency means the concentration at half of the fitted maximal effect.

SMILES | KB-3-1 cytotox | KB-V1 MDR tox | SW480 rerep | MCF10A rereplic | ELG1 repair inh
O=C(Nc1ccc(F)cc1)c1ccc(CN2CCc3ccccc3C2)cc1 | ? | 5.8µM* | -5% | 1% | -23%
O=C(CSc1nnc(SCc2cccc3ccccc23)s1)c1ccc2c(c1)OCO2 | i | 18µM* | -5% | 0% | -1%
COc1ccc(C(=O)Oc2ccc(F)cc2C(=O)/C=C/c2ccc(OC)c(OC)c2)cc1 | i | ? | ? | 0% | ?
CCN(CC(=O)NCc1cccs1)C(=O)CCCOc1ccccc1 | i | i | -13% | 0% | 19%
Cc1cc(Cl)ccc1NC(=O)CCC(=O)N/N=C/c1cc([N+](=O)[O-])ccc1O | i | ? | 20% | 0% | 7.3µM*
CCCCCc1ccc(C2=NNC(=O)CC2)cc1 | ? | i | -16% | 0% | ?
CCc1ccccc1NC(=O)CN1CCN(CC(=O)Nc2ccc3c(c2)OC2(CCCCC2)O3)CC1 | ? | i | 8.2µM* | 6.5µM* | ·
O=C(COC(=O)/C=C/C(=O)OCC(=O)NC12CC3CC(CC(C3)C1)C2)NC12CC3CC(CC(C3)C1)C2 | ? | i | 18µM* | 5.2µM* | ?
CCCC1=NN(c2ccc([N+](=O)[O-])cc2)C(=O)/C1=C\N(C)C | i | i | · | ? | ?
O=C(CCn1nnc2ccccc21)Nc1nnc(Cc2ccccc2)s1 | i | 16µM* | -4% | 8% | -14%
N=c1c2c(-c3ccccc3)c(-c3ccccc3)n(Cc3ccco3)c2ncn1CCO | i | i | -5%[9.22 µM] | 10µM* | -3%
COC(=O)Nc1ccc(S(=O)(=O)N2CCCCCC2)cc1 | i | 18µM* | 19% | ? | -6%
Cn1c(=O)cc(SCC(=O)NCc2ccc(F)cc2)c2ccc(Cl)cc21 | i | i | · | · | ·
Cn1c(=O)oc2cc(S(=O)(=O)N3CCCCC3)ccc21 | i | i | -19% | -3% | 11%
CN(C)S(=O)(=O)c1cccc(NC(=O)c2ccccc2OCc2ccc(F)cc2)c1 | i | ? | 1% | 13% | 21µM*
CCOc1ccccc1NC(=O)Nc1cnccn1 | i | 6.5µM* | 6% | -8% | 4%
CCOC(=O)c1c(C)nc2c(c1-c1ccc(OC)cc1)C(=O)CC(C)(C)C2 | i | ? | 3% | ? | ?
CSc1nsc(SCC(=O)N2CCCc3ccccc32)n1 | i | i | 3% | -2% | -24%
Nc1nc2ccc(Cl)cc2cc1C(=O)NCCc1ccc(Cl)cc1Cl | i | ? | · | · | ·
C/C=C(/C)C(=O)O[C@H]1[C@@H](O)c2c(ccc3ccc(=O)oc23)OC1(C)C | ? | ? | 2% | 2% | 6%
O=C1C(=O)N(Cc2ccccc2)C(=O)N1CCOc1ccccc1 | i | ? | ? | 13µM* | -11%
Cc1ccc(C(=O)Nc2cccc(O)c2)cc1S(=O)(=O)N1CCCCCC1 | ? | i | ? | ? | ?
CCN(C[C@H]1N[C@@](CC)(C(=O)OC)[C@H]2C(=O)N(Cc3ccccc3)C(=O)[C@@H]12)C(=O)c1ccccc1 | i | i | 28%[9.22 µM] | 11% | 21µM*
CCO[C@H]1OC(C(=O)Nc2ccccc2)=C[C@@H](C)[C@@H]1CCCO | i | i | 1% | ? | 22%
Cc1ccc(Nc2nc(-c3sc(NC(=O)c4ccco4)nc3C)cs2)cc1 | i | i | -8% | -18% | 10µM*
SMILES | KB-3-1 cytotox | KB-V1 MDR tox | SW480 rerep | MCF10A rereplic | ELG1 repair inh
O=C(c1cc(-c2ccncc2)nc2ccccc12)N1CCN(c2ccccc2O)CC1 | i | i | 6% | 18% | ?
CCOc1c(C)cc(S(=O)(=O)NCc2cccnc2)c(C)c1C | i | ? | -1% | ? | -20%
Cc1ccc(NC(=O)COc2ccc(Cl)cc2Cl)cc1S(=O)(=O)N1CCOCC1 | i | ? | -1% | 11% | ?
Clc1ccccc1NCSC1=NCCS1 | i | i | -1% | -10% | ·
CCSc1cc(C)nc2c(-c3ccc(Cl)cc3)c(C)nn12 | i | i | 18µM* | 15µM* | 9%
CCN(CC)C(=O)CSc1nnc([C@H](Cc2c[nH]c3ccccc23)NC(=O)OC(C)(C)C)o1 | i | 15µM* | 1% | 0% | ?
O=C(Cn1ncc2c1-c1ccccc1OC2)N1CCN(Cc2ccc3c(c2)OCO3)CC1 | i | i | -2% | -5% | 23µM*
CC1CCCN(S(=O)(=O)c2csc(C(N)=O)c2)C1 (centres undefined) | i | i | -12% | ? | 19%
COc1cc(/C=C/c2[nH]c(=O)[nH]c(=O)c2[N+](=O)[O-])ccc1OCCC(C)C | i | i | ? | ? | -7%
CCn1c2c(c3cc(OCC(C)C)ccc31)CCCC2=O | i | i | -7% | -1% | -5%
Nc1ccccc1SCC(=O)N1CCc2ccccc21 | i | i | -1% | 1% | ?
COCCCNC(=O)c1c(N)n(-c2ccccc2)c2nc3ccccc3nc12 | i | ? | 21µM* | 23µM* | ?
O=C(COC(=O)Cc1ccc(Cl)cc1)Nc1ccc2[nH]c(=O)[nH]c2c1 | i | i | -5% | 2% | 6%
COc1cc(OC)c(C2SCCCS2)cc1OC | i | i | -1% | 0% | 5%
CN1CCN(c2ccc(S(=O)(=O)N3CCOCC3)cc2NC(=O)CC(C)(C)C)CC1 | i | i | -28% | 0% | 21%
COc1ccc(C(=O)NC(=S)NNC(=O)c2ccccc2O)cc1 | ? | ? | 13% | 23µM* | 17%
O=C(Nc1nc2c(Br)cc(Br)cc2c(=O)s1)C1CCC1 | i | i | -4% | 5.2µM* | 16%
COc1ccc(S(=O)(=O)N2CCC[C@H]2C(=O)NCc2ccc(Cl)cc2)cc1 | i | ? | ? | 8% | 0%
CCN(CC)c1ccc(/C=N\NC(=O)c2cccc3cc[nH]c23)cc1 | 23µM* | 13µM* | 23µM* | 15µM* | ?
Nc1nc(N)c(-c2cccc(C(F)(F)F)c2)c(Cc2cccc(C(F)(F)F)c2)n1 | 7.3µM* | ? | ? | ? | ·
CCn1c(SCc2cc(=O)[nH]c3ccccc23)nc2c1c(=O)n(C)c(=O)n2C | i | 16µM* | -13% | 4% | ·
COc1ccc(N2C(=O)CSCC2=O)cc1OC | i | i | -14% | -11% | -8%
CCc1ccc2[nH]c(=O)c(CN(CCN(CC)CC)C(=S)NCc3ccco3)cc2c1 | 23µM* | ? | -31% | 6% | -12%
Cc1cccc(C(=O)Nc2ccc(S(=O)(=O)Nc3nc(C)cc(C)n3)cc2)c1 | ? | i | 16% | ? | 7%
O=C(CSc1nnc(-c2ccco2)n1-c1ccccc1)NCc1ccc2c(c1)OCO2 | i | i | -3% | ? | -14%
